According to PubChem BioAssay (NCATS):
Records with an inconclusive call do not appear. Calls of active or inactive are those of the source. Unless noted, the call rests on the fitted dose curve; in most records, active means well fitted inhibition curve with a large enough effect; inconclusive means small, poorly fitted or top-dose-only effect; inactive means flat fitted curve, though single readings scatter.

Key:
[1] = qHTS Assay for Lipid Storage Modulators (AID 1519; calls by dose curve; on activity change, negative = inhibition: on the % scale 0 is the no-effect control and ±100 the full control effect); conditions: Drosophila S3 cells, BODIPY lipid droplet/cell ratio, laser cytometry, cells loaded with oleic acid; for activity change, negative = inhibition: at 57.5 µM (top of the series)
Summary of the method: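 Cells seeded at 5,000 per well were treated with compounds over a concentration series and loaded with oleic acid (400 uM, as added). Lipid droplet fluorescence (488 nm excitation, 500-530 nm channel) was read by laser-scanning cytometry and normalized to 20 uM Triacsin C.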

[2] = qHTS profiling for inhibitors of Plasmodium falciparum proliferation (AID 504749); further: potency means the concentration at half of the fitted maximal effect;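 on activity, negative = inhibition: 0% = DMSO vehicle and full inhibition = artemisinin control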; on all read-outs here: nearly all actives have a fitted effect of over 60% in size; conditions: P. falciparum in erythrocytes, SYBR Green DNA, 72 h; for activity, negative = inhibition: at 28.7 µM (top of the series)
Summary of the method: (§1)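 P. falciparum-infected erythrocytes (0.3% parasitemia, 2.5% hematocrit) incubated with compound 72 h at 37 C, 5% CO2. Parasite DNA detected by SYBR Green after lysis, overnight at room temperature; normalised to 0.29 uM artemisinin and DMSO.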

[3] = test system: 3D7; experiment: as above; conditions: P. falciparum in erythrocytes, SYBR Green DNA, 72 h; series mostly up to 12.8 µM
Summary of the method: as §1

[4] = test system: C2A; experiment: as above; conditions: P. falciparum in erythrocytes, SYBR Green DNA, 72 h; series mostly up to 12.8 µM
Summary of the method: as §1

[5] = test system: CP217; experiment: as above; conditions: P. falciparum in erythrocytes, SYBR Green DNA, 72 h; series mostly up to 12.8 µM
Summary of the method: as §1

[6] = test system: CP237; experiment: as above; conditions: P. falciparum in erythrocytes, SYBR Green DNA, 72 h; series mostly up to 12.8 µM
Summary of the method: as §1

[7] = test system: CP238; experiment: as above; conditions: P. falciparum in erythrocytes, SYBR Green DNA, 72 h; series mostly up to 12.8 µM
Summary of the method: as §1

[8] = test system: CP252; experiment: as above; conditions: P. falciparum in erythrocytes, SYBR Green DNA, 72 h; series mostly up to 12.8 µM
Summary of the method: as §1

[9] = test system: CP291; experiment: as above; conditions: P. falciparum in erythrocytes, SYBR Green DNA, 72 h; series mostly up to 12.8 µM
Summary of the method: as §1

[10] = test system: CP297; experiment: as above; conditions: P. falciparum in erythrocytes, SYBR Green DNA, 72 h; series mostly up to 12.8 µM
Summary of the method: as §1

[11] = test system: ECU; experiment: as above; conditions: P. falciparum in erythrocytes, SYBR Green DNA, 72 h; series mostly up to 12.8 µM
Summary of the method: as §1

[12] = test system: HB3; experiment: as above; conditions: P. falciparum in erythrocytes, SYBR Green DNA, 72 h; series mostly up to 12.8 µM
Summary of the method: as §1

[13] = test system: PAD; experiment: as above; conditions: P. falciparum in erythrocytes, SYBR Green DNA, 72 h; series mostly up to 12.8 µM
Summary of the method: as §1

[14] = test system: PC26; experiment: as above; conditions: P. falciparum in erythrocytes, SYBR Green DNA, 72 h; series mostly up to 12.8 µM
Summary of the method: as §1

[15] = test system: SC27B; experiment: as above; conditions: P. falciparum in erythrocytes, SYBR Green DNA, 72 h; series mostly up to 12.8 µM
Summary of the method: as §1

[16] = target: Luciferin 4-monooxygenase (Photinus pyralis) (UniProt P08659); experiment: Biochemical firefly luciferase enzyme assay for NPC (AID 624030);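 further: purified P. pyralis luciferase at 10 nM with luciferin and ATP substrate; 0% = DMSO and -100% = full luciferase inhibition by PTC124 control; nearly all actives have a fitted effect of over 70% in size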; conditions: purified P. pyralis luciferase, luminescence, 5 min; series mostly up to 24.9 µM
Luciferin 4-monooxygenase (Photinus pyralis), sequence (P08659 whole entry, looked up): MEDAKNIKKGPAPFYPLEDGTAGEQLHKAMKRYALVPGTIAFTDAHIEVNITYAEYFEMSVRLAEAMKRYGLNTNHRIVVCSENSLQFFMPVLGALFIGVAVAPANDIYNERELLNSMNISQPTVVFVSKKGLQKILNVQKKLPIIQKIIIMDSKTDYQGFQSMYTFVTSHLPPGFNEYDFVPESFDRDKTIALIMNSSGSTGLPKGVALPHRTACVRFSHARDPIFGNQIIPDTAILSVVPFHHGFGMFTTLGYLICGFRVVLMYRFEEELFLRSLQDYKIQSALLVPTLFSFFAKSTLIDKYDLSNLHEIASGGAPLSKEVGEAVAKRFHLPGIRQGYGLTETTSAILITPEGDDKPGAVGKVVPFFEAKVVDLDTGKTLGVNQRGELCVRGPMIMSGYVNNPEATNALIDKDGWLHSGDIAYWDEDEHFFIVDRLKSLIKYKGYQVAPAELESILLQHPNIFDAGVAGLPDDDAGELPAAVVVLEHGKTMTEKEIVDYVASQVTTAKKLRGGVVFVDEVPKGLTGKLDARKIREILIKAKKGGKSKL
Summary of the method: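 Purified P. pyralis luciferase at 10 nM in 50 mM Tris Acetate (final), luminescence read within 5 minutes of enzyme addition to compounds. Activity normalised to PTC124 versus DMSO; concentration-response curves classed by r2, magnitude and activity.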

[17] = target: Ubiquitin carboxyl-terminal hydrolase 1 (Homo sapiens) (UniProt O94782); experiment: Inhibitors of USP1/UAF1: Pilot qHTS (AID 504865); conditions: purified USP1/UAF1, Ub-rhodamine cleavage fluorescence; series mostly up to 114 µM;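 further: rhodamine fluorescence freed from ubiquitin-rhodamine substrate followed over time; top concentration of the series differs between compounds; on the % scale 0 is the no-effect control and ±100 the full control effect; nearly all actives have a fitted effect of over 35% in size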
Ubiquitin carboxyl-terminal hydrolase 1 (Homo sapiens), sequence (O94782 whole entry, looked up): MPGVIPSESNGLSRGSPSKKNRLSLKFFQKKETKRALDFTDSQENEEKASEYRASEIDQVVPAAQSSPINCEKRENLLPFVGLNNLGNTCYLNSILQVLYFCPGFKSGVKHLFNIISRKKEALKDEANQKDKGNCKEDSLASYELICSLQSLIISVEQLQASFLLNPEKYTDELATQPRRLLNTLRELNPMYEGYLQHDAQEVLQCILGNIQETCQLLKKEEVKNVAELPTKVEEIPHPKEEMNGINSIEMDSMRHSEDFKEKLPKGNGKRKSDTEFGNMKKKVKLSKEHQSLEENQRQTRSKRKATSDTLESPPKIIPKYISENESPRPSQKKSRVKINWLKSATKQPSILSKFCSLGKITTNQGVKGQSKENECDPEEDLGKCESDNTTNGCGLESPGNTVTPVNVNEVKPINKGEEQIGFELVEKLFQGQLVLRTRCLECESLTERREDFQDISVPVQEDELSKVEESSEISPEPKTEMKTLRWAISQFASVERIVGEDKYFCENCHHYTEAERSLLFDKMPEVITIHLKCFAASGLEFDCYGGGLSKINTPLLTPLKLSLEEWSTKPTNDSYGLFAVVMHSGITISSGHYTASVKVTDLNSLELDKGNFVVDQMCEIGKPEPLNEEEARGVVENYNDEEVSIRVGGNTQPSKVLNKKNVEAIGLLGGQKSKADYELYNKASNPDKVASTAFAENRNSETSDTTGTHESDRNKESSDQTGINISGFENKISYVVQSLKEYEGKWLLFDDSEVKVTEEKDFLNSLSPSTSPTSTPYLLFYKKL
Summary of the method: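 Kinetic fluorescence assay: 1nM USP1/UAF1, 15 min compound preincubation, then 150nM Ub-Rho; 480/540 nm.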

[18] = target: Glucocorticoid receptor (Homo sapiens) (UniProt P04150); experiment: GR-EFC Redistribution (AID 451; calls by dose curve; further: potency means the concentration at half of the fitted maximal effect); conditions: CHO-K1 GR-EFC translocation, beta-gal luminescence, 2 h
Glucocorticoid receptor (Homo sapiens), sequence (P04150 whole entry, looked up, the tested form may be a part): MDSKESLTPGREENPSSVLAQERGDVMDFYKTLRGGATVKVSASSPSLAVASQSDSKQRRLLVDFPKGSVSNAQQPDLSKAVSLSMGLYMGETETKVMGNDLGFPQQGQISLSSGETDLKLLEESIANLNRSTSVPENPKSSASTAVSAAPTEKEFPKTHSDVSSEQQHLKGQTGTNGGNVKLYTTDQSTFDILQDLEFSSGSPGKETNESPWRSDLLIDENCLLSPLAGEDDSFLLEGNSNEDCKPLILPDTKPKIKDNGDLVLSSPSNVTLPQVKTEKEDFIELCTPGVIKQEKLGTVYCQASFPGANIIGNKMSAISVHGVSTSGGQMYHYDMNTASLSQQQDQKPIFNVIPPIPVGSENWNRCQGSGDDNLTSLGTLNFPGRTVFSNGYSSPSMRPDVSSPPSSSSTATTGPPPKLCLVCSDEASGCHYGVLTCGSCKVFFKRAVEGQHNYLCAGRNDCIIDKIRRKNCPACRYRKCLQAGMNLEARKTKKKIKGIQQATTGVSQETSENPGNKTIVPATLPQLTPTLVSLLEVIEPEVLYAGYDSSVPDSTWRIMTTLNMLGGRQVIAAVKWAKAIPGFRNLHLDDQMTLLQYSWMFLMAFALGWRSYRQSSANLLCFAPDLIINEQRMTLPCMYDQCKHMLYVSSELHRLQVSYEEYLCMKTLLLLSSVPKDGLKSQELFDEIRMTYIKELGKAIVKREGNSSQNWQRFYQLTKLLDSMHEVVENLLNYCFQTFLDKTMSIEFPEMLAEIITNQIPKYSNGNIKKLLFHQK
Summary of the method: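 CHO-K1 cells expressing nuclear EA and GR-ED fragments of b-gal; compounds titrated up to 46 uM final, 2 h at 37 C. GR nuclear translocation read as complemented b-gal luminescence after 1 h RT detection.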

[19] = target: 3',5'-cyclic-AMP phosphodiesterase 4B (Homo sapiens) (UniProt Q07343); experiment: qHTS Assay for Inhibitors of PDE-IV (AID 607; active means well fitted activation curve with a large enough effect in the main read-out, with a control signal flat, not every such curve was filed as active; further: % of control where 0% means no effect); conditions: HEK293 ACTOne CNG channel cells, membrane potential fluorescence; series mostly up to 22.9 µM
3',5'-cyclic-AMP phosphodiesterase 4B (Homo sapiens), sequence (Q07343 whole entry, looked up): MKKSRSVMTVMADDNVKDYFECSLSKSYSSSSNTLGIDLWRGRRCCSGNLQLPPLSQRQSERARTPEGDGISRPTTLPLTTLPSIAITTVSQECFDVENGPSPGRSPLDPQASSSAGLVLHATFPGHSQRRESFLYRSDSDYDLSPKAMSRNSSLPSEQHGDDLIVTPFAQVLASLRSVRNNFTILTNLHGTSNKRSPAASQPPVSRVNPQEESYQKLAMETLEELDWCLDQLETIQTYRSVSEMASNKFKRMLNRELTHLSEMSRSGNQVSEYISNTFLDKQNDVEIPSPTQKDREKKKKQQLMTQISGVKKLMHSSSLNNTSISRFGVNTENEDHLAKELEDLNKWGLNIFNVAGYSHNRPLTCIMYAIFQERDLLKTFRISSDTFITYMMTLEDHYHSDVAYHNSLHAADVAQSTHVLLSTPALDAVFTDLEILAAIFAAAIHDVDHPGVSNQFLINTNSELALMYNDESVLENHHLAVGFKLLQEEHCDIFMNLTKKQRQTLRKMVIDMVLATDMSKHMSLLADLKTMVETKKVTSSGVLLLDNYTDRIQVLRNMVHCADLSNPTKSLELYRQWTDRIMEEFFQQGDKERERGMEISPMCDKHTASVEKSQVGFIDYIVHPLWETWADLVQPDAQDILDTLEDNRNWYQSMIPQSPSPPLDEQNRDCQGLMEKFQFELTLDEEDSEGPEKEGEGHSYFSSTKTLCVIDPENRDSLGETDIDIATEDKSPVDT
Summary of the method: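 ACTOne HEK293 cells carry a modified cAMP-gated CNG channel and express endogenous PDE4; plated 1000 cells/well, compounds up to 22.9 uM final. Membrane-potential dye fluorescence (ex 535/em 590) was read; parental cells received 10 uM forskolin + 100 uM RO 20-1724.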

[20] = measured here: cell count channel max response
[21] = measured here: lipid channel max response

COC1C=CO[C@@]2(C)Oc3c(C)c(O)c4c(O)c(c(C=NN5CCN(C)CC5)c(O)c4c3C2=O)NC(=O)/C(C)=C\C=CC(C)C(O)[C@@H](C)C(O)C(C)[C@H](OC(C)=O)C1C (some centres not stated)
10.6%: max response [1, 21]
7.61%: max response [1, 20]
active: Potency ([2]; parasite line A) 3980 nM | Potency ([2]; parasite line B) 3980 nM | Potency [3] 2000 nM | Potency [4] 8910 nM | Potency [5] 5010 nM | Potency [6] 355 nM | Potency [7] 3550 nM | Potency [8] 3160 nM | Potency [9] 4260 nM | Potency [10] 953 nM | Potency [11] 282 nM | Potency [12] 447 nM | Potency [13] 282 nM | Potency [14] 1070 nM | Potency [15] 282 nM
inactive: activity change, negative = inhibition [1] -0.247%

CN(C)CCc1c[nH]c2ccc(CC3COC(=O)N3)cc12 (configuration not stated)
inactive: activity change, negative = inhibition [1] 10.6% | Potency [16] | activity, negative = inhibition ([2]; parasite line A) -2.15% | activity, negative = inhibition ([2]; parasite line B) 12.7% | Potency [3] | Potency [4] | Potency [5] | Potency [6] | Potency [7] | Potency [8] | Potency [9] | Potency [10] | Potency [11] | Potency [12] | Potency [13] | Potency [14] | Potency [15]
-1.36%: max response [1, 20]
11.4%: max response [1, 21]

CNC1C(OC2C(O[C@@H]3C(O)C(O)[C@@H](N=C(N)N)C(O)C3N=C(N)N)OC(C)[C@@]2(O)CO)OC(CO)C(O)C1O (some centres not stated)
25.4%: max response [1, 21]
inactive: activity change, negative = inhibition [1] 8.79% | Potency [17] | Potency [16] | activity, negative = inhibition ([2]; parasite line A) 9.26% | activity, negative = inhibition ([2]; parasite line B) 13.4% | Potency [3] | Potency [4] | Potency [5] | Potency [6] | Potency [7] | Potency [8] | Potency [9] | Potency [11] | Potency [12] | Potency [14] | Potency [15]
13.3%: max response [1, 20]

COC(=O)N/N=C/C1=C[N+](=O)c2ccccc2[N+]1=O
inactive: activity change, negative = inhibition [1] 12.7% | Potency [17] | Potency [16] | activity, negative = inhibition ([2]; parasite line A) -2.61% | activity, negative = inhibition ([2]; parasite line B) -4.8% | Potency [3] | Potency [4] | Potency [5] | Potency [6] | Potency [7] | Potency [8] | Potency [9] | Potency [10] | Potency [11] | Potency [12] | Potency [13] | Potency [14] | Potency [15]
5.74%: max response [1, 20]
17.7%: max response [1, 21]

COc1cc2ccc(=O)oc2c(O)c1O
inactive: Potency [18] > 46000 nM | outcome [19] | activity change, negative = inhibition [1] -4.51%
13.9%: max response [1, 20]
11.4%: max response [1, 21]

CC1=C(CCC(=O)O)c2cc3nc(cc4[nH]c(cc5[nH]c(cc1n2)c(C)c5C(C)O)c(C)c4C(C)O)C(C)=C3CCC(=O)O (configuration not stated)
inactive: activity change, negative = inhibition [1] 3.12% | Potency [17]
12.6%: max response [1, 20]
18.6%: max response [1, 21]

CN(C)CCCOC1C(C(O)CO)OC2OC(C)(C)O[C@@H]21 (some centres not stated)
inactive: activity change, negative = inhibition [1] 4.25% | Potency [17] | Potency [16] | activity, negative = inhibition ([2]; parasite line A) 6.96% | activity, negative = inhibition ([2]; parasite line B) 11.3% | Potency [3] | Potency [4] | Potency [5] | Potency [6] | Potency [7] | Potency [8] | Potency [9] | Potency [10] | Potency [11] | Potency [12] | Potency [13] | Potency [14] | Potency [15]
11.4%: max response [1, 20]
18.7%: max response [1, 21]

CNC1CC(N)[C@H](O)[C@@H](O[C@@H]2OC(CO)C3OC4(OC(C(N)CO)C(O)C(O)C4O)O[C@@H]3[C@H]2O)C1O (some centres not stated)
inactive: activity change, negative = inhibition [1] 3.46% | Potency [17] | Potency [16] | activity, negative = inhibition ([2]; parasite line A) 1.25% | activity, negative = inhibition ([2]; parasite line B) -26.8% | Potency [3] | Potency [4] | Potency [5] | Potency [6] | Potency [7] | Potency [8] | Potency [9] | Potency [10] | Potency [11] | Potency [12] | Potency [13] | Potency [14] | Potency [15]
3.52%: max response [1, 20]
7.53%: max response [1, 21]

CCC(C)C(=O)OC1CCC=C2C=CC(C)C(CCC3CC(O)CC(=O)O3)[C@@H]21 (some centres not stated)
6.43%: max response [1, 21]
inactive: activity change, negative = inhibition [1] 0.311% | Potency [16] | activity, negative = inhibition ([2]; parasite line A) 6.36% | activity, negative = inhibition ([2]; parasite line B) -8.04% | Potency [3] | Potency [4] | Potency [5] | Potency [6] | Potency [7] | Potency [8] | Potency [9] | Potency [10] | Potency [11] | Potency [12] | Potency [13] | Potency [14] | Potency [15]
8.24%: max response [1, 20]

COc1c(O)cc(O)cc1O
3.65%: max response [1, 20]
inactive: activity change, negative = inhibition [1] -1.6% | Potency [17]
4.87%: max response [1, 21]

Nc1nc2ncc(CNc3ccc(C(=O)NC(CCC(=O)O)C(=O)O)cc3)nc2c(=O)[nH]1 (configuration not stated)
inactive: activity change, negative = inhibition [1] 5.18% | Potency [17] | Potency [16] | activity, negative = inhibition ([2]; parasite line A) 10.3% | activity, negative = inhibition ([2]; parasite line B) 16.6% | Potency [3] | Potency [4] | Potency [5] | Potency [6] | Potency [7] | Potency [8] | Potency [9] | Potency [10] | Potency [11] | Potency [12] | Potency [13] | Potency [14] | Potency [15]
24.2%: max response [1, 21]
16.9%: max response [1, 20]

CCC(CCC(C)C1CCC2C3CC=C4CC(O)CC[C@@]4(C)C3CC[C@@]12C)C(C)C (some centres not stated)
15.1%: max response [1, 21]
9.21%: max response [1, 20]
inactive: activity change, negative = inhibition [1] 3.18% | Potency [17] | Potency [16] | activity, negative = inhibition ([2]; parasite line A) -3.58% | activity, negative = inhibition ([2]; parasite line B) 13.1% | Potency [3] | Potency [4] | Potency [5] | Potency [6] | Potency [7] | Potency [8] | Potency [9] | Potency [10] | Potency [11] | Potency [12] | Potency [13] | Potency [14] | Potency [15]
